Only some compounds are listed: those with a hit (about 0.5% of all), similar ones and a draw of the others.
TCR act – T cell receptor activation. Potency, µM (series often up to 9.22 µM), for inactives: at the top dose activation of IL-2 secretion, hits mostly activators. AID 504894. 330,000 tested, under 10 active. primary human leukocytes, anti-CD3, IL-2 HTRF, 48 h; also: % of control where 0% means no effect
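Activity was scored as IL-2 release from primary human leukocytes given only a TCR signal (a-CD3 beads) plus compound for 48 hr. Detection used a two-antibody HTRF format read at 665nm.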
Mm-Cpn inhibitor – inhibitors of Methanococcus maripaludis chaperonin TRiC (MmCpn); purified Mm-Cpn ATPase, ADP Transcreener TR-FRET; Potency, µM (series often up to 76.9 µM), without a hit: at the top dose activity, negative = inhibition, actives largely listed as inhibitors; 330,000 compounds, 0.031% hits; also: potency is read from the fitted curve at half-maximal effect; % is scaled to controls: 0 for no effect and ±100 for the full control effect; nearly all actives have a fitted effect of over 80% in size
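Eu-cryptate anti-ADP/ADP-d2 competition gives a ratio inversely related to ADP. Enzyme at 25 nM was pre-exposed to compound for 10 min, then given 10 uM ATP for 30 min, 37°C throughout.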
B2AR arrestin – agonists driving beta-arrestin recruitment to human beta2-adrenergic receptor; P07550; beta-arrestin recruitment to beta2AR, cell-based reporter; Potency, µM (highest dose often 46.1 µM), inactives show at the highest dose activation, usual class: activators; AID 492947; 330,000 compounds, 0.02% hits;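 also: potency is read from the fitted curve at half-maximal effect; 0% = DMSO controls and full agonism = EC100 isoproterenol or metaproterenol; nearly all actives have a fitted effect of over 65% in size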
TSHR antag – blocks TSH signaling through the human TSH receptor. P16473. TSHR-expressing cells, TSH-stimulated cAMP HTRF, 2 h; active compounds read low. activity change, negative = inhibition, % at 11.5 µM. 330,000 compounds, 0.2% hits. AID 504810;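 active = activity change below a set negative limit, meaning inhibition stronger than a set level, cut at about -70% in these data; inconclusive = activity change between two set negative limits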; also: % is scaled to controls: 0 for no effect and ±100 for the full control effect
Target sequence (P16473 whole entry, looked up): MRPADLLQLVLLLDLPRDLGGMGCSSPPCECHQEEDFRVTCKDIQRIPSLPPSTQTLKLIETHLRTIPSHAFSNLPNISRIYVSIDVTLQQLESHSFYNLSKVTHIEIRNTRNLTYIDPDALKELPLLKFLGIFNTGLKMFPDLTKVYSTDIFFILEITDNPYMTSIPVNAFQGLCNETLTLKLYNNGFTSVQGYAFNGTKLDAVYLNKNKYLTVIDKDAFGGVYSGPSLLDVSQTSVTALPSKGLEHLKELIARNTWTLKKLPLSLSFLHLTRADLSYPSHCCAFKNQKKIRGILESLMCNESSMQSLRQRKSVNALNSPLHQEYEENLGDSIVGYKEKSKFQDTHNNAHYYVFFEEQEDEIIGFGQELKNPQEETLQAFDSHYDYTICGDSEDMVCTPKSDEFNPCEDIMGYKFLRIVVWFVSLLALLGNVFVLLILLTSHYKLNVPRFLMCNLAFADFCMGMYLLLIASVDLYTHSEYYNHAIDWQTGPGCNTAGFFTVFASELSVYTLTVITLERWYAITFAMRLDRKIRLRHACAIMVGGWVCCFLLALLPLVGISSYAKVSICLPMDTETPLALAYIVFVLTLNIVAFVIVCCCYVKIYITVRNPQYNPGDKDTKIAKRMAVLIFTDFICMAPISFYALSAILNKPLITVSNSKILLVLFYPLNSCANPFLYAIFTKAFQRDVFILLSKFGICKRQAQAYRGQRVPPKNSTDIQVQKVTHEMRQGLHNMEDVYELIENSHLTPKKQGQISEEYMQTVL
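Competitive HTRF cAMP read-out (cryptate anti-cAMP antibody, cAMP-d2; 30 min, room temperature) in freshly harvested TSHR cells. Compounds added before TSH at EC80 (4nM final), followed by 2 hours' incubation at 37 deg C.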
CCT modulator – changes cytosolic chaperonin activity | purified chaperonin ATPase assay, HTRF ADP detection, 30 min | 360,000 compounds, 0.3% hits | activity change, % (concentration not given with the values), hits read low; in the data active = activity change below about -30%; also: % is scaled to controls: 0 for no effect and ±100 for the full control effect
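First, chaperonin was dispensed at 40 nM or 20 nM final depending on batch activity. Next, compounds were pinned at 76 uM and ATP added at 10 uM. After 30 min at 37 °C, ADP detection reagents ran 30 min at ambient temperature.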
* hit, by the source's call; ? = inconclusive; . = no result given; [ ] = remark or other dose. Unless noted, calls follow the shape of the dose curve; as a rule, active = well fitted curve in the direction sought with a large enough effect; inconclusive = small, poorly fitted or top-dose-only effect, or another doubt; inactive = no such curve, though single readings can be large; an effect the other way counts as inactive or inconclusive.

SMILES	TCR act	Mm-Cpn inhibitor	B2AR arrestin	TSHR antag	CCT modulator
CC(C)CN(CC(C)C)S(=O)(=O)c1cc([N+](=O)[O-])ccc1N1CCCCCC1	-3.7%	0.6%	0.0%	-27.9	-2.9
O=[N+]([O-])c1cccc(-c2ccc(SCc3cccnc3)nn2)c1	.	-1.1%	-0.1%	-9.5	-76.2*
O=C(Nc1ccc(Cl)cc1)Nc1ccc(Cl)c(Cl)c1	0.2%	-1.3%	0.1%	-73.8*	-0.8
CCc1ccccc1NC(=O)CN1CCN(C(=O)CN2C(=O)NC3(CCCCC3C)C2=O)CC1 (configuration not stated)	8.8%	-5.3%	0.2%	0.0	-2.5
COc1ccc(NC(=O)Cc2c[nH]c3ccccc23)cc1S(=O)(=O)N1CCCCC1	-2.3%[46.1 µM]	2.8%	0.4%	-74.8*	-1.5
COc1ccc(CC(=O)Nc2nc(C(C)(C)C)cs2)cc1	0.5%	3.5%	0.3%	-12.5	-67.3*
CN(C)CCCN(C(=O)c1ccco1)c1nc(-c2ccc(Cl)cc2)cs1	-1.8%	-0.4%	-0.9%	-121.2*	-2.7
Cc1ccccc1OCCNc1ccc(C(F)(F)F)cc1[N+](=O)[O-]	-5.6%	-2.6%	-1.1%	-6.4	-52.8*
c1ccc2oc(NC3=NCN(C4CCCCC4)CN3)nc2c1	-2.4%	-3.5%	-0.6%	3.2	0.4
C=C1CCN([C@@H](C)C(=O)OCc2cccc(C)c2)S(=O)(=O)c2ccccc21	0.7%	0.4%	-0.3%	-11.0	-3.7
CCCC(=O)N1CCN(c2ccc(NC(=O)c3cc4ccccc4o3)cc2Cl)CC1	5.4%	-4.7%	-0.4%	-86.7*	2.4
COc1ccc(CC(=O)Nc2nc(C)cs2)cc1	-3.8%	-0.9%	-0.4%	-8.4	-5.6
O=S(=O)(NCC1OCCc2ccccc21)c1ccc(S(=O)(=O)N2CCOCC2)cc1 (configuration not stated)	1.8%	-6.3%	-1.0%	5.8	-51.9*
Cc1noc(C)c1C(=O)Nc1c(F)cc(F)cc1Br	1.1%	1.3%	0.0%	4.6	-0.1
CS(=O)(=O)N(CC(=O)N1CCOCC1)c1cccc(F)c1	.	3.3%	-0.8%	-93.2*	-0.6
O=C1CCCN2N=C(SCC(=O)Nc3ccc(Cl)cc3)SC2=N1	-2.7%	-0.4%	-0.8%	-8.3	-0.2
O=S(c1cc(Cl)cc(Cl)c1O)c1cc(Cl)cc(Cl)c1O	.	.	.	.	-1.2
CCNc1nc(NCC)nc(-n2nc(C)cc2C)n1	3.2%	-2.5%	7.94µM*	-3.1	2.0
COc1ccc(/C(O)=C2/C(=O)C(=O)N(CCCN3CCOCC3)C2c2ccc(OC)cc2)cc1 (configuration not stated)	-0.9%	-0.9%	-0.9%	0.1	-1.3
CCCCNc1c(-c2cccc(-c3ccc(OC)cc3)c2)nc2cc(C)ccn12	-8.2%	-1.6%	-0.6%	-22.2	-1.8
CNC(=S)N1C2CCCC1CC(NC(=O)c1ccc(C)cc1)C2 (configuration not stated)	.	.	.	.	-48.2*
COc1ccc(-c2[nH]nc3nc(N4CCN(C(=O)c5ccoc5)CC4)cc(C(F)(F)F)c23)cc1	.	.	.	.	-39.9*
CCOC(=O)c1c(C)[nH]c(C)c1C(=O)CSc1nc2ccccc2c(=O)n1-c1ccccc1C	4.3%[46.1 µM]	0.6%	3.3%	7.6	-8.7
COc1ccc(OC)c(NC(=O)CSc2nnc(C)n2Cc2ccccc2)c1	0.7%	0.4%	0.2%	8.9	-49.2*
CN(C)c1nc(=S)nc(NCc2ccccc2)[nH]1	2.2%	-1.8%	-0.9%	-85.0*	-2.2
SMILES	TCR act	Mm-Cpn inhibitor	B2AR arrestin	TSHR antag	CCT modulator
Cc1ccn2c(NC3CCCC3)c(-c3ccccn3)nc2c1	-5.3%	-3.2%	-0.1%	-7.3	-93.2*
Nc1nnc(SC2CC(=O)N(c3ccccc3)C2=O)s1 (configuration not stated)	-5.1%	0.2%	-0.2%	0.0	-97.1*
O=C(Nc1ccc(Cl)c(Cl)c1)c1ccccc1	1.0%	0.6%	0.1%	-20.7	-49.8*
CCOc1ccc(S(=O)(=O)Nc2ccc(O)c(Sc3ncn[nH]3)c2)cc1	-6.4%[46.1 µM]	1.7%	-0.1%	28.0	-38.4*
O=C(NC1=C(Nc2ccc(Cl)cc2)C(=O)c2ccccc2C1=O)c1ccccc1	-1.8%[46.1 µM]	-1.9%	-0.8%	13.3	-1.7
NC(=S)Nc1cc(Cl)ccc1Cl	9.4%	-1.2%	-0.7%	-4.5	-3.8
N#CCC(=O)Nc1ccc(C(=O)OCC(=O)c2ccc3c(c2)OCO3)cc1	-1.8%	44.7µM*	-0.1%	11.3	1.6
O=c1oc(C2(O)CCCCC2)cc2ccc(/C=C/c3ccc(F)cc3)cc12	5.0%	-0.5%	6.4%	-79.0*	-1.5
O=C(CCCCCn1c(=S)[nH]c2ccc(N3CCOCC3)cc2c1=O)NCc1ccccc1	9.8%[46.1 µM]	?	0.1%	-5.2	1.1
CCOc1ccccc1-n1c(=S)sc2c(=O)n(-c3ccc(F)cc3)c(SCC(=O)O)nc21	7.1%	2.3%	-0.1%	-70.9*	-1.6
CCOc1ccc(Nc2ccc(C(=O)O)cc2[N+](=O)[O-])cc1	5.9%	-3.1%	-0.4%	-13.7	-3.0
CCn1c(=S)[nH]c2cc(S(=O)(=O)N3CCCCC3)ccc21	-0.9%	-1.5%	-0.2%	-6.4	0.5
CCOc1ccc(-c2csc(NC(=O)c3ccc(S(=O)(=O)N4CCc5ccccc5C4)cc3)n2)cc1	3.3%[46.1 µM]	?	-2.1%	4.8	-0.6
Cn1c(SCC(=O)Nc2ccc(N3CCOCC3)cc2)nnc1-c1ccccc1F	1.1%	-0.9%	-0.3%	1.8	-0.7
CC(=O)Oc1ccc2nc(/C=C/c3ccc(C=O)cc3)oc(=O)c2c1	3.3%	0.4%	0.3%	-6.7	-1.3
CCC(c1nnc(SCC(=O)N2CCOCC2)n1C1CCCCC1)N(C)C (configuration not stated)	-2.3%	0.7%	-0.8%	7.6	0.5
CCC(=O)Nc1nc(-c2cc([N+](=O)[O-])cs2)cs1	1.8%	35.5µM*	-0.1%	-7.7	1.6
CC(C)=CC(=O)OCC(=O)Nc1cc(C)ccc1C	-1.3%	0.2%	0.1%	5.3	-0.2
COc1ccc(-n2c(NC(=O)c3ccco3)c(C#N)c3nc4ccccc4nc32)cc1	-12.7%	-4.9%	-0.4%	-6.0	-60.5*
CC(=O)c1sc(NC(=O)C=C(C)C)nc1C	-1.7%	-14.7%	-0.3%	5.8	-1.4
CCOC(=O)c1sc(=NC(=O)c2ccc(OC(C)C)cc2)n(C)c1C	-11.1%	-26.1%	0.1%	-0.8	-33.8*
N#CC(C#N)=C1C=CC=CN1/C(=C\c1ccco1)C(=O)c1ccc(-c2ccccc2)cc1	-0.8%[46.1 µM]	-6.0%	-2.3%	-44.1	0.1
O=C(Nc1ccccc1)c1ccc[n+](Cc2ccc([N+](=O)[O-])cc2)c1	-0.5%[46.1 µM]	-0.6%	-0.8%	12.0	-1.8
CC1(CCc2ccccc2)NC(=O)N(CC(=O)N2CC(=O)Nc3ccccc32)C1=O (configuration not stated)	6.5%	-0.4%	0.1%	-76.8*	-0.6
